17 compounds from PubChem BioAssay can be followed below.

The test system of assay [1] is Plasmodium falciparum Sir2 (PF13_0152, Sir2A). In words: Plasmodium falciparum Sir2A binding compounds – biochemical, small-molecule microarray, 635 nm fluorescence, primary screen (AID 1098).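 Note: score merges spot fluorescence intensity with its signal-to-noise ratio.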 Conditions: fluorescence 635 nm, higher = more signal.
Assay [2] in a line: probe aDKK1 binding to arrayed compounds – biochemical, biotinylated probe, 635/667 nm fluorescence, primary screen (AID 1099).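 Note: score merges 667nm spot fluorescence with signal to noise across triplicate slides; reference of the scale not given here.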 Conditions: small-molecule microarray, higher = more signal.
A short description of assay [3]: probe aCHRDL2 binding to arrayed compounds – biochemical, biotinylated probe, 635/667 nm fluorescence, primary screen (AID 1100). Conditions: small-molecule microarray, higher = more signal.
Assay [4] in a line: change in splice reporter luminescence, either direction, cell-based, HEK293, spliceosome inhibition project, primary screen (AID 1101).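 Note: HEK293 cells carrying a splicing-competent luciferase reporter gene; test concentration not given here.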 The following applies: HEK293 splicing luciferase reporter, 24 h, higher = more signal, called active from +8 up or from −8 down. (A reporter such as luciferase makes a cellular process visible.)
Assay [5] deals with Fibroblast growth factor 10 (Homo sapiens) (UniProt O15520). In words: compounds binding fibroblast growth factor 10 – biochemical, small-molecule microarray, 635 nm fluorescence, primary screen (AID 1102). Conditions: FGF10 binding, fluorescence 635 nm, higher = more signal.
Fibroblast growth factor 10 (Homo sapiens), sequence (O15520 whole entry, looked up): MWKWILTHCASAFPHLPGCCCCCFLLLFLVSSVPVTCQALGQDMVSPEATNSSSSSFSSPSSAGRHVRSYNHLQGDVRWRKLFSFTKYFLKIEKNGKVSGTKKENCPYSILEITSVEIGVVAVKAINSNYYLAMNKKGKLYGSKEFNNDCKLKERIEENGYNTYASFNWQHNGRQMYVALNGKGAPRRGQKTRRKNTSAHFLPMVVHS
For assay [6], the system named is glycogen synthase kinase-3 (GSK3A per assay name; protocol says GSK3B). In words: compounds binding glycogen synthase kinase-3 – biochemical, small-molecule microarray, 635 nm fluorescence, GSK3A, primary screen (AID 1103). Note: the record names both GSK3A and GSK3B. Conditions: fluorescence 635 nm, higher = more signal.
Assay [7] deals with Epidermal growth factor receptor (Homo sapiens) (UniProt P00533). In words: compounds binding epidermal growth factor receptor – biochemical, small-molecule microarray, 635 nm fluorescence, primary screen (AID 1104).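 Note: score merges 667 nm emission intensity with spot signal to noise over triplicate slides.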 The following applies: EGFR binding, higher = more signal.
Epidermal growth factor receptor (Homo sapiens), sequence (P00533 whole entry, looked up): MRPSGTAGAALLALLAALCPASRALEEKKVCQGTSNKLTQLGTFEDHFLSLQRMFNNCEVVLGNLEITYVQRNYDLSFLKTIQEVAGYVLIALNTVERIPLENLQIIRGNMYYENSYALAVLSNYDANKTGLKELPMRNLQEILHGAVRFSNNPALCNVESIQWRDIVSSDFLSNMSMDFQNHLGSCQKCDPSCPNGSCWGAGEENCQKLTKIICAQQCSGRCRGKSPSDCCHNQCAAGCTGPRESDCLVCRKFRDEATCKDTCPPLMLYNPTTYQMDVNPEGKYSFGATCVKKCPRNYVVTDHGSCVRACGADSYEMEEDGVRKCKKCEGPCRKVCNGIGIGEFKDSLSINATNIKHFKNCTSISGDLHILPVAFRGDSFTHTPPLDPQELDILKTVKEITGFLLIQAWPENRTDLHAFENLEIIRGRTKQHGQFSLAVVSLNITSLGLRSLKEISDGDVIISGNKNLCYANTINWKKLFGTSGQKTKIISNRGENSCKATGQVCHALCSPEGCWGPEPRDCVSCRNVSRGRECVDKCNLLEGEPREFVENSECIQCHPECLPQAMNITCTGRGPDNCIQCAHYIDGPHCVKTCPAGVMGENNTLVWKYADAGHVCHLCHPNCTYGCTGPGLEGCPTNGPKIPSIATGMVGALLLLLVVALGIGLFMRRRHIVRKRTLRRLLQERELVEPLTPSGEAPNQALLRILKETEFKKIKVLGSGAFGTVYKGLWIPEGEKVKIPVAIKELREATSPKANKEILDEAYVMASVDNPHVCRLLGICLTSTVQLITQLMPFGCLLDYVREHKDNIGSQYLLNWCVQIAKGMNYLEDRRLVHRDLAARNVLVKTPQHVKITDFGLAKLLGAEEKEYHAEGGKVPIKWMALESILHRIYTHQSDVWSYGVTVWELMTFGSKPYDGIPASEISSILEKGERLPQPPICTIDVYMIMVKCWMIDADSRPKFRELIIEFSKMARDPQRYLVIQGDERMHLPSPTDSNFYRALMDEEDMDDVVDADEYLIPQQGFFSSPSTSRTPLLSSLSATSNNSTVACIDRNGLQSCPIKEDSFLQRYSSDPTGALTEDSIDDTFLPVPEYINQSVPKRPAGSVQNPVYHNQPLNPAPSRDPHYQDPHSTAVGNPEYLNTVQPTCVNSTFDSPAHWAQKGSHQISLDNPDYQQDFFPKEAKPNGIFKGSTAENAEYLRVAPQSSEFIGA
For assay [8], the target named is Follistatin-related protein 3 (Homo sapiens) (UniProt O95633). In words: compounds binding follistatin-related protein 3 – biochemical, small-molecule microarray, 635 nm fluorescence, primary screen (AID 1105).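 Note: score merges emission near 667 nm and signal to noise per printed spot across three slides.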 Conditions: FSTL3 binding, higher = more signal.
Follistatin-related protein 3 (Homo sapiens), sequence (O95633 whole entry, looked up): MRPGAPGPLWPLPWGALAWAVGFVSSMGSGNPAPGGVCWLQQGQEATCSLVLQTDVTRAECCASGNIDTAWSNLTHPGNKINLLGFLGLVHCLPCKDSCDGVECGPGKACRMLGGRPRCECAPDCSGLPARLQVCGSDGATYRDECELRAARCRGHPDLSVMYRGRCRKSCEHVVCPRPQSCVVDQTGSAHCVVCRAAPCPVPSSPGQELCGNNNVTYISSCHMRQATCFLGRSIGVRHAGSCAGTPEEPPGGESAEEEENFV
For assay [9], the target named is Dickkopf-related protein 1 (Homo sapiens) (UniProt O94907). In words: small molecules binding DKK1 protein – biochemical, small-molecule microarray, 635 nm fluorescence scan, primary screen (AID 1106).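 Note: score merges emission near 667 nm with signal to noise over three replicate slides.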 The following applies: higher = more signal.
Dickkopf-related protein 1 (Homo sapiens), sequence (O94907 whole entry, looked up): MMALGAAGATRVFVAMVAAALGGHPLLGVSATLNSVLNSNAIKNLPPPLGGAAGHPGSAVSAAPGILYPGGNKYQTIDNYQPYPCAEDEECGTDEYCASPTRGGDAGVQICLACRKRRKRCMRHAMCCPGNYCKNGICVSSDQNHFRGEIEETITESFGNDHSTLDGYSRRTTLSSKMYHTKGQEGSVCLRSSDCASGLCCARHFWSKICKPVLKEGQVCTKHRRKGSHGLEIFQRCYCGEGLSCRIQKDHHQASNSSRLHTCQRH
Assay [10] has as its system Inhibin beta A chain (activin A). In words: small molecules binding activin A – biochemical, small-molecule microarray, 635 nm fluorescence scan, primary screen (AID 1107).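 Note: mouse activin A protein probed at 4.33 µg/mL on printed slides; score merges bound-protein fluorescence near 667 nm with spot signal-to-noise.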 The following applies: INHBA, higher = more signal.

Active and inactive are the calls of the source.

`CC(=O)NCCCC[C@@H]1NC(=O)[C@H]2C[C@@H](C(=O)O)[C@@H](c3ccc(O)cc3)N2C1=O`: the composite z-score came to 1.43 in assay [1]; 0.13 in assay [2]; 0.372 in assay [3]; 1.32 in assay [5]; 1.34 in assay [6]; 1.02 in [7]. The composite z-score in assay [8] came out at 1.44; in [9], 1.28; in assay [10], 1.47. Also, in assay [4], the z-score was -0.177 (inactive).

With `COc1cc2c(cc1O)C(c1cccs1)N(Cc1ccc([N+](=O)[O-])o1)CC2` (stereo not given), the composite z-score in assay [1] was 1.15; in assay [2], 0.728; in [3], 0.27; in assay [5], 0.876; in [6], 0.0693; in [7] it was -0.033. Besides, the composite z-score in [8] was -0.0839; in assay [9] it was -0.466; in assay [10], -0.131. Besides, the z-score in [4] is -0.505 (inactive).

As for `COCC(=C=CC[C@H](O)c1cccc(OCCO)c1)C[C@H](O)c1cc(Cl)cc(Cl)c1O`, the composite z-score in assay [1] is 0.516; in [2], -0.0921; in assay [3] it was -0.174; in assay [5] it was 1.55; in assay [6], 1.17; in assay [7], 0.331. The composite z-score in assay [8] stood at 0.785; in assay [9], 0.551; in assay [10] it was 0.712. Also, the z-score in assay [4] is 0.102 (inactive).

Take `COC(=O)[C@@]1(Cc2ccc(OC)cc2)[C@H]2c3cc(C(=O)N4CCCC4)n(Cc4nc5ccccc5[nH]4)c3C[C@H]2CN1C(=O)c1ccccc1`: the composite z-score in [1] turned out to be 1.36; in assay [2] it was 1.48; in assay [3], 1.34; in assay [5], 0.77; in [6] it was 0.54; in [7], 0.206. The figures for the composite z-score in assay [8], in assay [9] and in assay [10] were 1.05, -0.49 and 1.28, respectively. Besides, in [4], the z-score was -1.29 (inactive).

For `CN1C(=O)C2C=CC(C(O)c3ccccc3)N(N3CCCCC3)C2C1=O` (stereo not given), the composite z-score in assay [1] is 1.75; in assay [2], 0.159; in [3], 0.846; in assay [5], 1.26; in assay [6], 0.83; in assay [7], -0.0247. The values for the composite z-score in [8], in assay [9] and in assay [10] were 0.494, 0.0514 and 0.932, respectively. Also, the z-score in assay [4] is 0.651 (inactive).

For the compound `C=C(CCCC)/C(=C/C[C@@H](OC(C)=O)c1ccccc1OCCO)c1cc(C(=O)OC)ccc1OC`, the composite z-score was 0.175 in [1]; -0.211 in [2]; -0.271 in assay [3]; -0.104 in assay [5]; 0.098 in [6]; -0.657 in assay [7]. Further, the composite z-score is -0.458 in assay [8], -0.149 in assay [9] and 0.864 in assay [10]. Further, in [4], the z-score was -0.5 (inactive).

`OCC1C=C(/C=C/c2ccccc2)CN1Cc1ccccc1Br` (stereo not given): the composite z-score is 1.1 in [1]; 0.296 in [2]; -0.241 in assay [3]; 1.18 in assay [5]; 0.86 in [6]; 0.357 in [7]. The values for the composite z-score in assay [8], in [9] and in [10] were 1.37, 1.12 and 0.692, respectively. The z-score in [4] is 0.103 (inactive).

With `CC(C)(C)OC(=O)CC[C@]1(C(=O)NCCN2CCOCC2)COC(c2ccc(OCCCO)cc2)=N1`, the composite z-score is 0.706 in [1]; 0.0968 in [2]; 0.465 in assay [3]; 1.42 in [5]; 0.743 in [6]; -0.422 in assay [7]. Besides, the composite z-score in assay [8] is 0.683; in assay [9], -0.105; in assay [10] it was 0.295. The z-score in [4] is -0.686 (inactive).

Consider `CS(=O)(=O)CCOC(=O)C1=CC(CCCO)=CC(c2ccc(CN3CCCC3)cc2)N(Cc2cccc(OC(F)(F)F)c2)C=C1C(=O)OCCS(C)(=O)=O` (stereo not given), for which the composite z-score amounted to 1.02 in assay [1]; 0.275 in assay [2]; 0.367 in assay [3]; 1.19 in assay [5]; 0.997 in assay [6]; 0.582 in assay [7]. Moreover, the composite z-score in assay [8] was found to be 0.945; in assay [9] it was 0.468; in assay [10] it was 1.32. Besides, the z-score in assay [4] was 0.0999 (inactive).

Regarding `CO[C@H]1O[C@H](CO)[C@@H](OC(=O)Nc2ccc(Oc3ccccc3)cc2)[C@H](OC(=O)Nc2ccc3c(c2)OCO3)[C@@H]1OC(=O)Nc1ccc2c(c1)OCO2`, the composite z-score in assay [1] is 1.38; in assay [2], 0.337; in assay [3], 0.478; in assay [5] it was 1.17; in assay [6], 1.33; in [7], 0.54. For the same compound, the composite z-score in [8] was found to be 1.39; in assay [9], 0.46; in assay [10], 0.707. Also, the z-score in [4] is -0.762 (inactive).

Take `COC(=O)[C@@]1(Cc2ccccc2)[C@H]2c3cc(C(=O)N4CCCC4)n(Cc4c(CO)[nH]cc(C)c4=O)c3C[C@H]2CN1C(=O)c1ccccc1`: the composite z-score in assay [1] turned out to be 0.893; in assay [2], 0.896; in assay [3], 1.24; in assay [5], 0.303; in [6], 0.132; in assay [7], 0.113. In addition, the composite z-score in [8] was 0.0713; in assay [9], -0.135; in assay [10] it was 1.27. In addition, the z-score in assay [4] is 0.796 (inactive).

For the compound `CC(C)Cc1ccc(CN2CC[C@@H](N)C2)cc1`, the composite z-score was 0.472 in [1]; -0.459 in assay [2]; -0.275 in [3]; -1.16 in assay [5]; -0.727 in [6]; -1.06 in [7]. Further, the composite z-score in [8] was -0.431; in assay [9], -0.444; in assay [10], 0.419. In addition, the z-score in assay [4] was -1.75 (inactive).

Take `COCCCNC(=O)[C@@]1(CCS(=O)(=O)c2ccccc2)N=C(c2ccc(OCCCO)cc2)O[C@H]1c1ccccc1N=[N+]=[N-]`: the composite z-score is 1.41 in [1]; 0.879 in [2]; 0.942 in assay [3]; 1.49 in [5]; 0.79 in [6]; -0.0333 in assay [7]. Besides, the composite z-score in assay [8] was found to be 1.25; in [9] it was 0.267; in assay [10], 0.796. For the same compound, the z-score in assay [4] is -0.0182 (inactive).

As to `O=C1O[C@H](c2ccccc2)[C@H](c2ccccc2)N2[C@H]1[C@@H](C(=O)N1CCN(c3ncccn3)CC1)[C@]1(C(=O)Nc3ccc(C#CC4=CCCCC4)cc31)[C@H]2c1ccccc1OCCO`, the composite z-score in [1] is 1.7; in assay [2], -0.14; in assay [3] it was 0.259; in assay [5], 1.02; in assay [6], 1.3; in [7], 0.645. The composite z-score in [8] turned out to be 1.31; in assay [9], 0.71; in [10] it was 1.08. The z-score in assay [4] was -1.14 (inactive).

Take `O=C1NC(=O)C2C1C=CC(C(O)C=Cc1ccc([N+](=O)[O-])cc1)N2Nc1ccc(Cl)cc1Cl` (stereo not given): the composite z-score in [1] is 0.373; in assay [2] it was 1.19; in [3], 1.17; in [5] it was 0.641; in assay [6] it was 0.364; in assay [7], 0.41. Also, the composite z-score is 1.02 in assay [8], 0.0567 in assay [9] and 1.11 in assay [10]. In addition, the z-score in assay [4] is -0.509 (inactive).

`CCOC(=O)C[C@H]1[C@H](OC(=O)c2ccc(C(=O)c3ccccc3)cc2)[C@@H](NC(=O)Cc2ccc(OC)cc2)c2cc(OCCCO)ccc2N1C(=O)c1ccc2ccccc2n1`: the composite z-score in assay [1] was found to be 0.31; in assay [2], 0.05; in [3] it was 0.161; in assay [5] it was 0.526; in assay [6], 0.392; in assay [7], 0.208. Moreover, the figures for the composite z-score in assay [8], in assay [9] and in assay [10] were 0.811, 0.0905 and 0.468, respectively. In addition, the z-score in assay [4] was 0.409 (inactive).

For `Cc1ccc(S[C@]2(C(=O)O)CC(=O)N(Cc3ccccc3C(F)(F)F)[C@@H]2c2ccc(CO)cc2I)cc1`, the composite z-score in [1] is -0.135; in assay [2], -0.537; in [3] it was 0.337; in assay [5], -0.39; in assay [6], -0.518; in assay [7], -1.11. Moreover, the composite z-score was -1 in [8], -1.28 in assay [9] and 1.16 in [10]. Also, the z-score in assay [4] is -1.15 (inactive).
